From PubChem BioAssay (NCI)
Compounds without any hit were thinned out: in the full panel of roughly 79,000, 15% have a hit. Unmarked numbers belong to inactive results. No stated cut-off is given here; in the data, active means growth inhibition above about 70%; inactive means the rest.

Experiment: NCI Yeast Anticancer Drug Screen. Data for the sgs1 mgt1 strain (AID 161);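 further: 0% = growth of cultures given vehicle only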
Conditions: S. cerevisiae sgs1 mgt1 strain, at 50.0 µM, active compounds read high
Procedure, shortened: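 Growth of a repair-deficient yeast mutant was monitored after compound treatment and expressed as inhibition relative to vehicle-treated cultures.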

Q: For `CC1(C(=O)O)CCCC1C(=O)O` (stereo not given), which growth inhibition is on record?
A: The growth inhibition was 1.75%.

Q: Which growth inhibition does the source give for `COc1cccc2cc(C(=O)Nc3ccccc3)c(=N)oc12` here?
A: Its growth inhibition is -31%.

Q: For `O=C(O)CCn1cnc2c(=S)nc[nH]c21`, which growth inhibition is on record?
A: Its growth inhibition is -28.4%.

Q: Which growth inhibition does the source give for `CN(C)CC(C)(C)C(=O)c1ccc(F)cc1` here?
A: The growth inhibition was -0.1%.

Q: Which growth inhibition does the source give for `CCc1nnc(CC)n1N` here?
A: The growth inhibition was 41.8%.

Q: With `O=C(Nc1ccc2c(c1)C(O)c1ccccc1-2)C(F)(F)F` (stereo not given) as the compound, how does the growth inhibition read?
A: The growth inhibition was 18.9%.

Q: For `CC(=O)OC(C)(C)c1ccc2c(c1)C(=O)C[C@@H]1[C@](C)(C#N)CCC[C@]21C`, which growth inhibition is on record?
A: The growth inhibition was -2.75%.

Q: For `Fc1cccc(-c2nnc(-c3ccccc3)o2)c1`, which growth inhibition is on record?
A: Its growth inhibition is 28.9%.

Q: For `CC[C@]12CCCN3CCc4c(n(c5ccccc45)C(=O)C1)[C@@H]32`, which growth inhibition is on record?
A: The growth inhibition was -49.1%.

Q: For `O=C(/C=C/c1ccc(O)cc1)c1cc(O)cc(O)c1`, which growth inhibition is on record?
A: The growth inhibition was 2%.

Q: Which growth inhibition does the source give for `COc1ccc2c(c1)CCCN1Cc3cc(OC)c(OC)cc3CC21` (stereo not given) here?
A: The growth inhibition was -33.8%.

Q: For `OCCSCCCCCSCCO`, which growth inhibition is on record?
A: Its growth inhibition is -7.3%.

Q: Which growth inhibition does the source give for `O=C(O)c1ccc(C2C3C=CC(C3)C2[N+](=O)[O-])cc1` (stereo not given) here?
A: The growth inhibition was -20.2%.

Q: With `[N-]=[N+]=NC(=O)c1ccc(S(=O)(=O)c2ccc(F)cc2)cc1` as the compound, how does the growth inhibition read?
A: The growth inhibition was 7.6%.

Q: Which growth inhibition does the source give for `CCN1C(=O)N(CC)C2(CC(=O)c3ccccc3O2)C1=O` (stereo not given) here?
A: Its growth inhibition is 20.2%.

Q: Which growth inhibition does the source give for `COC(=O)C(O)c1ccc(C(C)C)cc1` (stereo not given) here?
A: Its growth inhibition is -13.9%.

Q: For `O=CNCC1(c2ccccc2)CCNCC1`, which growth inhibition is on record?
A: Its growth inhibition is 8.05%.

Q: With `OC1CCCCC1[n+]1ccccc1` (stereo not given) as the compound, how does the growth inhibition read?
A: The growth inhibition was -7.45%.

Q: Which growth inhibition does the source give for `CCN(CC)CCN(C)C(=O)C(=O)c1ccccc1` here?
A: Its growth inhibition is -10.6%.

Q: With `O=C1CCCC/C1=C\c1ccc([N+](=O)[O-])cc1` as the compound, how does the growth inhibition read?
A: The growth inhibition was 29.4%.

Q: Which growth inhibition does the source give for `CCC(=O)c1c2c(cc3ccccc13)CCCC2` here?
A: The growth inhibition was 7.3%.

Q: For `O=C1c2ccccc2C(=O)c2c(Nc3ccc(Nc4cccc5c4C(=O)c4ccccc4C5=O)c4c3C(=O)c3ccccc3C4=O)cccc21`, which growth inhibition is on record?
A: The growth inhibition was 4.7%.

Q: With `CC1(C)OCC(Cc2ccc3c(c2)OCO3)CO1` as the compound, how does the growth inhibition read?
A: Its growth inhibition is -5.75%.

Q: Which growth inhibition does the source give for `COC(=O)c1nc(N)nc(C(=O)OC)c1C(=O)c1ccc(Cl)cc1Cl` here?
A: Its growth inhibition is -15.5%.

Q: With `CN(c1ccccc1)S(=O)(=O)c1ccc(Cl)cc1` as the compound, how does the growth inhibition read?
A: Its growth inhibition is 32.1%.

Q: Which growth inhibition does the source give for `O=C(CC(C(=O)O)S(=O)(=O)O)Nc1ccc(S(=O)(=O)c2ccc(NC(=O)CC(C(=O)O)S(=O)(=O)O)cc2)cc1` (stereo not given) here?
A: Its growth inhibition is 2.55%.

Q: For `N/C(=N\S(=O)(=O)c1cc(C(F)(F)F)cc(C(F)(F)F)c1)c1ccncc1`, which growth inhibition is on record?
A: The growth inhibition was 23.9%.

Q: For `COC(=O)CCC(=O)Nc1cc(Cl)ccc1Cl`, which growth inhibition is on record?
A: Its growth inhibition is -0.35%.

Q: For `COc1ccc(/C=C2\N=C(N/N=C\C(O)C(O)C(O)C(O)CO)NC2=O)cc1` (stereo not given), which growth inhibition is on record?
A: Its growth inhibition is 9.2%.

Q: For `CC1=NC=C(O)c2ccccc2O1`, which growth inhibition is on record?
A: Its growth inhibition is 26.8%.

Q: Which growth inhibition does the source give for `FC(F)(F)c1ccc2nc[nH]c2c1` here?
A: Its growth inhibition is -3.15%.

Q: Which growth inhibition does the source give for `C=C1c2c(cc3c(c2O)c(=O)c2ccccc2n3C)OC1(C)C` here?
A: Its growth inhibition is -23.1%.

Q: With `O=C(Nc1ccccn1)c1ccccc1` as the compound, how does the growth inhibition read?
A: The growth inhibition was 15.6%.

Q: For `CCn1nc(C)c2c1C(=O)NCC(=O)N2`, which growth inhibition is on record?
A: The growth inhibition was -26.9%.

Q: For `COc1ccccc1/C=N/Nc1nnc2c3ccccc3c3ncccc3c2n1`, which growth inhibition is on record?
A: The growth inhibition was -22.5%.

Q: Which growth inhibition does the source give for `O=c1cc(-c2ccccc2)[nH]c2ncccc12` here?
A: Its growth inhibition is -37.1%.

Q: Which growth inhibition does the source give for `COc1ccc(C(=O)c2ccccc2)c(OC(=O)Nc2c(Cl)cccc2Cl)c1` here?
A: Its growth inhibition is 10.2%.

Q: Which growth inhibition does the source give for `C=CCSc1nc2ccc(N3C(=O)C4C5C=CC(C5)C4C3=O)cc2s1` (stereo not given) here?
A: Its growth inhibition is -6.35%.

Q: With `O=[N+]([O-])c1ccc(-c2noc(-c3ccccc3)c2C2=NCCN2)cc1` as the compound, how does the growth inhibition read?
A: Its growth inhibition is 5.25%.

Q: Which growth inhibition does the source give for `Cc1c(C)c2cc3c(=O)c(CCl)coc3c(C)c2oc1=O` here?
A: Its growth inhibition is 16%.
